# Measurements taken from PubChem BioAssay.
# The source made the active and inactive calls.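 The calls were made as follows, unless noted: active = inhibition of the reporter signal at or above 50%; inactive = inhibition below 50%.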
# Key:
# [1] = inhibitors of TNFa-induced NFkB p65 translocation, primary screen, imaging, HUVEC, MLSMR starter and 10KST1 sets (AID 438;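 active = inhibition above 20% together with a positive visual image hit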;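 also: compound added about 3h40 before a 20 min TNFalpha stimulation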;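 as to inhibition: signal is the nuclear over cytoplasmic p65 intensity ratio per well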); conditions: HUVEC TNFa-induced p65 nuclear translocation; cell count: measured here: nuclei count (cytotoxicity indicator), at 2.08 µM; inhibition: at 2 µM, stronger effect = higher value, 0% TNFa-plus-vehicle, 100% no-TNFa wells
# [2] = reduction of polyQ htt aggregates in cells – imaging, exon1htt(103Q)mCFP cells, high-content imaging, primary screen (AID 483;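 active = visual image review flags a hit and inhibition of aggregation exceeds 20%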;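 also: compound exposure lasted 3 days before fixation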;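 as to nuclei count: percent of the per-plate median nuclei count of sample wells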); conditions: exon1htt(103Q)mCFP cell line, aggregate imaging, at 2 µM; inhibition of aggregation: stronger effect = higher value; nuclei count: measured here: cell count, toxicity
# [3] = endothelial E-selectin expression blockers – imaging, HUVEC, immunofluorescence, MLSMR starter and 10KST1 sets, primary screen (AID 487;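 active = visually confirmed hit in the image check and inhibition above 20%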;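 as to inhibition: signal is fraction of cell area covered by stained E-selectin grains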;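 as to nuclei count: 100% = median nuclei count of all wells on the same plate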); conditions: HUVEC TNFalpha-induced E-selectin immunofluorescence imaging, at 2 µM; inhibition: stronger effect = higher value; nuclei count: measured here: cell number, toxicity
# [4] = target: Voltage-gated potassium channel subunit beta-2 (Rattus norvegicus) (UniProt P62483); test: inhibitors of rat Kvbeta2 reductase activity – biochemical, NADPH fluorescence, primary screen (AID 622;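 active = fluorescence slope higher than the sample average by over 3 SD, cut at about -0.22 in these data, passing the limit was not always enough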;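 also: slope of raw intensity against log time taken from 70 to 1610 s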); conditions: recombinant KvBeta, 4-cyanobenzaldehyde reduction, at 10 µM, stronger effect = higher value
# [5] = target: Voltage-gated potassium channel subunit beta-2 (Rattus norvegicus) (UniProt P62483); test: enhancers of rat Kvbeta2 NADPH turnover – biochemical, NADPH fluorescence, primary screen (AID 623;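 active = NADPH fluorescence slope more negative than the mean of all samples by about 3 SD, 99.7% confidence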;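 also: fluorescence intensity change per second fitted from 20 to 320 s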); conditions: Recombinant KvBeta, NADPH fluorescence decrease slope, 10 min; at 10 µM; stronger effect = lower value
# [6] = target: Alpha-2C adrenergic receptor (Homo sapiens) (UniProt P18825); test: compounds altering alpha2C-coupled GIRK flux – cell-based, HEK293 alpha2C/GIRK1/2, thallium flux, primary screen (AID 624;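 active = fluorescence slope after compound addition differing from the mean of all screened samples at 99.7% confidence, in either direction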;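 also: slope of fluorescence ratio to pre-addition baseline per second over 15 to 24 s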); conditions: thallium flux BTC fluorescence, at 10 µM, actives lie on both sides
# [7] = blockers of RIG-like receptor reporter activation – cell-based, Sendai virus stimulus, luciferase, 10K MLSCN set, TLR/RLR signaling modifier project, primary screen (AID 602276;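 active = inhibition at or above 50% at 10 µM; inactive = inhibition below 50%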;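 also: firefly luciferase from ISG56 promoter only with Renilla not read in this screen; 0% = Sendai virus plus DMSO and 100% = medium plus DMSO without virus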); conditions: HEK293 RL24 IRF3 luciferase reporter, at 10 µM, stronger effect = higher value
# [8] = TLR3 IRF3 reporter activation blockers – cell-based, poly I:C stimulus, luciferase, 10K MLSCN set, primary screen (AID 602277); conditions: HEK293-TLR3 RL24 IRF3 luciferase reporter, at 10 µM, stronger effect = higher value
# Voltage-gated potassium channel subunit beta-2 (Rattus norvegicus), sequence (P62483 whole entry, looked up): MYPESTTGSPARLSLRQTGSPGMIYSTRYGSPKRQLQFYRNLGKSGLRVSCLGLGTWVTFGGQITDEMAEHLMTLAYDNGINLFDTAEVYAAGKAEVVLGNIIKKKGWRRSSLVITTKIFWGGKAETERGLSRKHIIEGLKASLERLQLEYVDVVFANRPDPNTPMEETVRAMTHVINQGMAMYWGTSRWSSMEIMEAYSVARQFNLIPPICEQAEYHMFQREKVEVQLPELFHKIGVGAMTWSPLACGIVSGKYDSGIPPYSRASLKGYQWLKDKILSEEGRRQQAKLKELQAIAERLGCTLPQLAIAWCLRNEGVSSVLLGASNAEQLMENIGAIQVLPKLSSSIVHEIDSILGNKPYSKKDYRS
# Alpha-2C adrenergic receptor (Homo sapiens), sequence (P18825 whole entry, looked up): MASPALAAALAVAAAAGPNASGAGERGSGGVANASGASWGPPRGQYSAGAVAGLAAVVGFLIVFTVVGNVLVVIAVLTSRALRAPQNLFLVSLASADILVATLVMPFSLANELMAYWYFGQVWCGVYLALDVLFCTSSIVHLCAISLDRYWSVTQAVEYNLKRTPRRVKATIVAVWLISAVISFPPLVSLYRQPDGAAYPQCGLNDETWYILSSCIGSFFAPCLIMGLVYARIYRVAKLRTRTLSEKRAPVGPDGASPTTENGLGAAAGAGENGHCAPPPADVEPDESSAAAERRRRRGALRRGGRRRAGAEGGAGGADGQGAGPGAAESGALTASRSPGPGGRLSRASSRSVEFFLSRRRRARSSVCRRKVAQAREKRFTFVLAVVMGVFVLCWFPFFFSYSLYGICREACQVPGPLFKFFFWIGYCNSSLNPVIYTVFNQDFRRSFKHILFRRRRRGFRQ
SMILES,cell count [1],inhibition [1],inhibition of aggregation [2],nuclei count [2],inhibition [3],nuclei count [3],fluorescence slope [4],NADPH fluorescence slope [5],slope [6],inhibition [7],inhibition [8]
O=C(CSc1nnc(-c2ccccc2Br)o1)Nc1cccc2ccccc12,541,-12.1% (inactive),16.2% (inactive),81.3%,33.7% (inactive),65.3%,-0.546 (inactive),2.3e-05 (inactive),0.00661 (inactive),1.31% (inactive),-12.6% (inactive)
Oc1cc(NCc2cccnc2)ccc1-c1nc2ccccc2o1,378,6.8% (inactive),-7.8% (inactive),119%,-28.5% (inactive),123%,-0.46 (inactive),8.7e-06 (inactive),0.00562 (inactive),-31.3% (inactive),-152% (inactive)
Cc1nc2ccc(Br)cn2c1NC(C)(C)C,209,12.8% (inactive),-17.9% (inactive),103%,-2.7% (inactive),102%,-0.531 (inactive),-2.1e-05 (inactive),0.00552 (inactive),-1.2% (inactive),3.15% (inactive)
COc1ccc(N(C)C(=O)CCS(=O)(=O)c2cccc3nonc23)c(OC)c1,557,-1.4% (inactive),-17.3% (inactive),121%,-18.3% (inactive),125%,-0.488 (inactive),-0.000205 (inactive),0.00467 (inactive),4.07% (inactive),16.9% (inactive)
COc1ccc(C(c2nnnn2C2CCCC2)N2CCN(C3CCCC3)CC2)cc1OC (stereo not drawn),263,17.5% (inactive),8.8% (inactive),104%,2% (inactive),88.5%,-0.512 (inactive),-0.000149 (inactive),0.00468 (inactive),12.8% (inactive),18.8% (inactive)
CSCCC(NC(=O)c1ccco1)C(=O)OC(C)C(=O)NC(=O)NC1CCCCC1 (stereo not drawn),538,-6.1% (inactive),7.6% (inactive),88%,-79.7% (inactive),100%,-0.485 (inactive),1e-05 (inactive),0.00394 (inactive),13.1% (inactive),20.3% (inactive)
COc1ccc(CCNC(=O)c2cc3sc(Cl)cc3n2C)cc1OC,611,4.1% (inactive),-8.1% (inactive),99.5%,2.3% (inactive),89%,-0.626 (inactive),-4e-05 (inactive),0.00715 (inactive),-15.3% (inactive),-18.8% (inactive)
c1ccc(Cc2ccc(OCCn3cncn3)cc2)cc1,755,-5.6% (inactive),-15.5% (inactive),102%,-68.7% (inactive),108%,-0.477 (inactive),1.2e-05 (inactive),0.00592 (inactive),-18.4% (inactive),-0.13% (inactive)
O=C(C1CCCCC1)N1CCC(c2nc3c(nnn3Cc3c(F)cccc3Cl)c(=O)[nH]2)CC1,413,-4.6% (inactive),-15.9% (inactive),116%,-110% (inactive),249%,-0.454 (inactive),-0.000123 (inactive),0.00666 (inactive),6.04% (inactive),27% (inactive)
Cc1ccc(-c2cc(C(=O)Nc3cc(C)on3)c3ccccc3n2)c(C)c1,688,1.1% (inactive),11.6% (inactive),111%,-17.5% (inactive),115%,-0.543 (inactive),-4.3e-05 (inactive),0.00596 (inactive),10.5% (inactive),38.8% (inactive)
CC(=O)c1sc(NC(=O)C2COc3ccccc3O2)nc1C (stereo not drawn),604,-0.3% (inactive),24.9% (inactive),87.8%,19.7% (inactive),104%,-0.586 (inactive),-2.4e-05 (inactive),0.00774 (inactive),15.8% (inactive),-48.7% (inactive)
COc1cc(CN(C)CC(=O)c2[nH]c(C)c(C(C)=O)c2C)ccc1OC(F)F,443,1.6% (inactive),-11% (inactive),95.9%,-86.8% (inactive),129%,-0.616 (inactive),-2.3e-05 (inactive),0.00408 (inactive),-17.1% (inactive),-82.6% (inactive)
CCOC(=O)/C=C1\SCC(=O)N1Cc1ccc(Br)cc1,562,-4.8% (inactive),-14.9% (inactive),96%,-49.7% (inactive),116%,-0.462 (inactive),-0.000366 (inactive),0.00633 (inactive),10.8% (inactive),20% (inactive)
COc1ccc(CCNC(=O)c2ccncc2)cc1OC,162,-18.8% (inactive),10.4% (inactive),95.7%,11.2% (inactive),90%,-0.499 (inactive),-4.1e-05 (inactive),0.00561 (inactive),17.7% (inactive),19.9% (inactive)
CCOC(=O)N1CCN(c2c(NCC3CCN(Cc4cccc(C)c4)CC3)c(=O)c2=O)CC1,577,-2.7% (inactive),25.8% (inactive),104%,-67.1% (inactive),129%,-0.507 (inactive),-2.1e-05 (inactive),0.00653 (inactive),5.85% (inactive),23.9% (inactive)
CC1CCN(C(=O)CSc2nc3ccccc3[nH]2)CC1,761,0.5% (inactive),1.8% (inactive),110%,75.2% (active),88.9%,-0.359 (inactive),-9.6e-06 (inactive),0.00679 (inactive),-38.7% (inactive),-116% (inactive)
CCN(CC)CCCNC(=O)c1cn(C)c2ccc(S(=O)(=O)N(C)C)cc2c1=O,559,-2.8% (inactive),-53.9% (inactive),73.6%,69.2% (active),98.9%,-0.587 (inactive),-3.7e-05 (inactive),0.00615 (inactive),7.25% (inactive),33.2% (inactive)
COc1ccc(CCNC(=O)C2(C)CCC(=O)N2Cc2ccc3c(c2)OCO3)cc1OC (stereo not drawn),822,0.6% (inactive),18.7% (inactive),106%,-37.2% (inactive),116%,-0.59 (inactive),-3.7e-05 (inactive),0.00743 (inactive),8.58% (inactive),36.6% (inactive)
COc1cc2c(cc1OC)CN(C(=O)CSc1nc3[nH]ncc3c(=O)n1-c1ccccc1)CC2,509,-8.2% (inactive),-8.9% (inactive),86.9%,-7.3% (inactive),87%,-0.492 (inactive),-2.6e-05 (inactive),0.00737 (inactive),11% (inactive),23.1% (inactive)
COCCn1nnnc1C(c1ccccc1OC)N1CCc2ccccc2C1 (stereo not drawn),511,-3.6% (inactive),37.6% (inactive),105%,-89.6% (inactive),96.1%,-0.322 (inactive),-5e-05 (inactive),0.00407 (inactive),16.5% (inactive),32.8% (inactive)
CCOC(=O)c1cnn(-c2cc(C)nc3c(-c4ccccc4)c(C)nn23)c1N,645,-7.8% (inactive),7.9% (inactive),124%,-27.2% (inactive),120%,-0.625 (inactive),-3.2e-05 (inactive),0.00566 (inactive),14.6% (inactive),17.2% (inactive)
O=C(Cn1nnc(-c2ccc(CN3CCOCC3)cc2)n1)NC1CCCCC1,447,0.3% (inactive),7.3% (inactive),108%,-20.9% (inactive),118%,-0.584 (inactive),-4.1e-05 (inactive),0.0043 (inactive),14% (inactive),9.43% (inactive)
CC1(C)CC(=O)C(C=NCC2CCNCC2)=C(O)C1,249,-2.1% (inactive),6.8% (inactive),74.8%,-10.9% (inactive),116%,-0.466 (inactive),-4.9e-06 (inactive),0.00268 (inactive),3.67% (inactive),27.1% (inactive)
CC(C)(C)c1ccc(C(=O)Nc2cnccn2)cc1,351,1.7% (inactive),7.6% (inactive),100%,11.6% (inactive),108%,-0.379 (inactive),-6.5e-05 (inactive),0.0039 (inactive),-50.1% (inactive),-138% (inactive)
O=C(OCc1ccccc1F)c1ccc2c(c1)OCCO2,372,3.4% (inactive),-14.1% (inactive),103%,-0.9% (inactive),90.8%,-0.448 (inactive),-8.7e-06 (inactive),0.00627 (inactive),-0.266% (inactive),-113% (inactive)
O=C(Nc1nccs1)c1ccc(COc2ccccc2Br)o1,694,-14.6% (inactive),-27.8% (inactive),111%,-85.8% (inactive),118%,-0.487 (inactive),-5.4e-05 (inactive),0.00542 (inactive),21.2% (inactive),-63.2% (inactive)
O=C1CCn2nc(-c3ccc(Cl)cc3)cc2N1,557,-0.5% (inactive),-106% (inactive),1.2%,-66.1% (inactive),118%,-0.601 (inactive),-3.8e-05 (inactive),0.00658 (inactive),-20.1% (inactive),-53% (inactive)
CCOC(=O)C1CCCN(Cc2nc(N)nc(Nc3ccc(C)cc3)n2)C1 (stereo not drawn),580,1% (inactive),-0.6% (inactive),90.1%,-41.3% (inactive),130%,-0.438 (inactive),-0.000102 (inactive),0.00446 (inactive),22.6% (inactive),17.2% (inactive)
